Compound activity (PubChem BioAssay)
ADAM17 inh: ADAM17 inhibitors, primary screen, biochemical, QFRET; Disintegrin and metalloproteinase domain-containing protein 17 (Homo sapiens), P78536; recombinant ADAM17, EDANS/DABCYL FRET peptide cleavage; inhibition, % at 6.95 µM; 0.83% of 370,000 active;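 active = inhibition above the mean of compounds lying between control limits plus 3 SD, set per campaign, cut at about 8.5% in these data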
AHR activator: AHR activators, primary screen, cell-based, luminescence, luciferase reporter, human; AID 2796, 2010; activation, % at 5 µM; AHR-responsive luciferase reporter cells; 2.5% of 320,000 active; Aryl hydrocarbon receptor (Homo sapiens), P35869; in the data active = activation above about 47%
rCAG binder: binders of r(CAG) RNA repeats, primary screen, biochemical, fluorescence | r(CAG) RNA repeat, TO-PRO-1 dye displacement fluorescence | 1.3% of 370,000 active | AID 651821, 2012 | inhibition, % at 3 µM;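 active = inhibition above the plate cutoff, the mean of all test compounds on that plate plus 3 SD, cut at about 35% in these data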;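 also: higher means more dye released from RNA so lower well fluorescence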
KLK7 zymogen act: proKLK7 zymogen activators, primary screen, biochemical, fluorescence intensity; Kallikrein-7 (Homo sapiens), P49862; purified proKLK7, EDANS-DABCYL substrate fluorescence; 100% is mature enzyme control, 0% vehicle; activation, % at 7 µM; 0.9% of 370,000 active; AID 652039, 2013;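 active = activation above the mean of all tested compounds plus 3 SD, computed per campaign excluding outliers beyond control limits, cut at about 13% in these data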
ADAM10 inh: human ADAM10 inhibitors, primary screen, biochemical, QFRET, HTS; 0.62% of 370,000 active; inhibition, % at 7 µM; recombinant ADAM10, EDANS/DABCYL FRET peptide cleavage, 3 h;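 active = inhibition above a per-campaign cutoff equal to the mean of compounds falling between control-based bounds plus 3 SD, cut at about 20% in these data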
Target sequence (O14672 214-748 limits assumed): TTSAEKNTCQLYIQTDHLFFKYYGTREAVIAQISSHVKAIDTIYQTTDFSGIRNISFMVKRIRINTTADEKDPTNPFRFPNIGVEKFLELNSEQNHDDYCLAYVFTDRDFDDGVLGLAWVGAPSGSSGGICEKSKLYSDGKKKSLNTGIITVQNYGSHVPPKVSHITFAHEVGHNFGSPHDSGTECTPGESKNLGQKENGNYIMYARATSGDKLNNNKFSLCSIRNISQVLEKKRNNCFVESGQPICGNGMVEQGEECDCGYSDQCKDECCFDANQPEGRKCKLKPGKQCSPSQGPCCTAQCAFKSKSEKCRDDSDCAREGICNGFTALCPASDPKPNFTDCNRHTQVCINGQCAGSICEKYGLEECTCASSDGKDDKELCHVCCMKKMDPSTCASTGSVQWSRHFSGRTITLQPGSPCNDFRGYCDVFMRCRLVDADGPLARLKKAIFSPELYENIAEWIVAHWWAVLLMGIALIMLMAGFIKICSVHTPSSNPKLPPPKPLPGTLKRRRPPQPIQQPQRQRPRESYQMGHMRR
GRIN3A LBD mod: binders of NR3A ligand-binding domain, primary screen, biophysical, differential scanning fluorimetry, uHTS; Glutamate receptor ionotropic, NMDA 3A (GRIN3A) ligand-binding domain; NR3A LBD differential scanning fluorimetry, Tm shift; 0% = protein alone, 100% = glycine-bound protein; Tm shift relative to glycine control, % at 25 µM; 2.5% of 340,000 active;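 active = melting temperature shift of at least 10% of the positive control shift, at one fixed dose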
Each line names hits and unclear results; the compound was inactive in the other large screens. In the library only some 7% were active in any assay of this set; here they are far more common.

C[C@@H]1CN([C@H](C)CO)C(=O)c2cccc(NC(=O)Nc3ccc(F)cc3)c2O[C@H]1CN(C)C(=O)Nc1ccc(C(F)(F)F)cc1	GRIN3A LBD mod 15
CC1(C)CC(=O)C=C(Nc2ccccc2NC(=O)c2ccc(F)cc2F)C1	none (no result: AHR activator, GRIN3A LBD mod)
O=C(N/N=C/c1sc(N2CCCCC2)nc1-c1cccs1)C1CC1	AHR activator 68
Cc1ccc2nc(-c3cccc(Br)c3)cc(C(=O)NC3CC3)c2c1	GRIN3A LBD mod 13.2
O=S1(=O)c2c(cccc2N2CCSCC2)Oc2ccccc2CN1Cc1cn(Cc2cccc(C(F)(F)F)c2)nn1	none (no result: AHR activator, GRIN3A LBD mod)
CCN(Cc1ccccc1)S(=O)(=O)c1ccc2oc(C(=O)O)c(C)c2c1	none
O=C(Nc1ccc(Cl)cc1)Nc1ccc(-c2cnco2)cc1	GRIN3A LBD mod 37
Nc1[nH]c(=O)ncc1-c1ccc([N+](=O)[O-])cc1	none (no result: AHR activator, GRIN3A LBD mod)
O=C(COc1ccc2c3c(c(=O)oc2c1)CCCC3)N[C@@H](Cc1ccccc1)C(=O)O	none
COc1cc(C#Cc2c(-c3cncn3C)n(C)c3ccc(-c4ccc(OC)nc4)cc23)cc(OC)c1	AHR activator 59.5
Cc1nnc(NC(=O)c2oc3ccccc3c2C)s1	AHR activator 62
CCc1nc(Nc2cccc(F)c2)c2oc3ccccc3c2n1	GRIN3A LBD mod 12
Cn1c(-c2ccsc2)c(-c2cccs2)c2cc(Br)ccc21	AHR activator 63
O=C(COc1cccc2cccnc12)N/N=C1\SCC(=O)N1Cc1ccccc1	AHR activator 52
O=C(NCCCn1ccnc1)c1cccc(Cl)c1	none
CCc1nc(Nc2ccc(F)cc2)c2oc3ccccc3c2n1	none
Cc1cccc(NC(=O)c2cc(NC(=O)c3ccccc3)ccc2N2CCCCC2)c1	none
CCC(Sc1nccn1C)C(=O)Nc1nnc(C)s1 (configuration not stated)	none
O=C(NCCc1c[nH]c2ccccc12)c1ccc2nc[nH]c2c1	GRIN3A LBD mod 27
Cc1ccc(NS(=O)(=O)c2cc(NC(=O)c3ccc4c(c3)NC(=O)CS4)ccc2C)c(C)c1	ADAM17 inh 10, ADAM10 inh 26, GRIN3A LBD mod 22
O=C(NC1CC1)C1=C[C@@H](c2ccccc2)C[C@@H](OCc2ccc(CO)cc2)O1	none
COC(=O)C1=C(C)N(Cc2cccc(C(F)(F)F)c2)C(=NCc2cc(OC)c(OC)c(OC)c2)NC1c1cccc(C(F)(F)F)c1 (configuration not stated)	none (no result: AHR activator, GRIN3A LBD mod)
CCOc1ccc(NC(C)c2cc(Cl)ccc2O)cc1 (configuration not stated)	none
Cc1[nH]c2ccccc2c1C(=O)CSc1nc2ccccc2[nH]1	GRIN3A LBD mod 18.7
CCOc1ccc(/C=C2/SC(=S)N(C(C(=O)O)c3ccccc3)C2=O)cc1OCC (configuration not stated)	none (no result: AHR activator)
Cc1[nH]ccc2c1[nH]c1cc(=O)ccc12	AHR activator 71
Cc1ccc2c(c1)/C(=C/c1ccccc1F)C(=O)N2	AHR activator 68
Nc1ncnc(Nc2ccc(F)c(Cl)c2)n1	none
O=C(NC1=NCCS1)c1cccc(S(=O)(=O)N2CCc3ccccc32)c1	none
COc1ccc(C(=O)CSc2nnc(-c3n[nH]c4c3CCC4)n2N)cc1OC	none (no result: AHR activator, GRIN3A LBD mod)
O=C(N=Nc1c(O)[nH]c2ccccc12)c1cc(-c2cccs2)[nH]n1	AHR activator 83.8, GRIN3A LBD mod 22.3
COC(=O)c1[nH]c2ccc(C)cc2c1NC(=O)Oc1ccccc1	AHR activator 54
C=CCc1cccc(OC)c1OCCOCCn1ccnc1	AHR activator 73, GRIN3A LBD mod 12
